Values joined by “and” are separate entries in the source; they are usually repeats but may differ in a detail not shown here. Identical values can stand only once. Records with an inconclusive call do not appear. Where a call stands in place of a potency, no number is given. Active and inactive are the calls of the source. Calls follow the shape of the dose curve; as a rule, active = well fitted curve in the direction sought with a large enough effect; inconclusive = small, poorly fitted or top-dose-only effect, or another doubt; inactive = no such curve, though single readings can be large; an effect the other way counts as inactive or inconclusive.
What was measured:
[1] = biological target: N-terminal Xaa-Pro-Lys N-methyltransferase 1 (Homo sapiens) (UniProt Q9BV86); test: qHTS Assay for Inhibitors of N-terminal methyltransferase 1 (NTMT1): LOPAC validation of the NTMT1 SAHH-coupled ThioGlo3 Assay (AID 1347143);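 also: SAH from peptide methylation measured as thiol fluorescence via SAHH coupling and ThioGlo3; nearly all actives have a fitted effect of over 70% in size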; also: potency is read from the fitted curve at half-maximal effect
Method in brief: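 Steps: dispense 125nM NTMT1; pin-transfer test compounds at several concentrations, with 1uM RCC1-6 peptide as control; incubate 1 min; start with reagent holding 100uM SAM, 10uM SAHH, 15uM ThioGlo3; read at 0 and 30 min.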

[2] = system: Zika virus NS2B-NS3 protease (unlinked); test: Optimization of GU AMC qHTS for Zika virus inhibitors: Unlinked NS2B-NS3 protease assay (AID 1347151); also: nearly all actives have a fitted effect of over 80% in size; also: potency is read from the fitted curve at half-maximal effect
Method in brief: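 Noncovalent NS2B hydrophilic domain–NS3 protease complex (25 nM final) in 10 mM Tris-HCl pH 8.0, 0.01% Tween 20; AMC substrate, room temperature 15 min (~20% conversion); fluorescence change normalized, 4-parameter Hill fit.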

[3] = system: Zika virus NS2B-NS3 protease; test: Primary screen GU AMC qHTS for Zika virus inhibitors (AID 1347154); also: nearly all actives have a fitted effect of over 70% in size
Method in brief: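 Unlinked Zika NS2B hydrophilic domain–NS3 protease complex at 25 nM in 10 mM Tris-HCl pH 8.0, 0.01% Tween 20, with an AMC peptide substrate. Fluorescence change (340/450 nm) over 15 min at room temperature, normalized to controls, fitted to 4-parameter Hill.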

[4] = qHTS of pediatric cancer cell lines to identify multiple opportunities for drug repurposing: Confirmatory screen for Rh41 cells (AID 1347123);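 also: potency is read from the fitted curve at half-maximal effect; 48 h compound exposure; nearly all actives have a fitted effect of over 60% in size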
Method in brief: (§1)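 Viability after 48 h compound treatment at 37C, 500-1,000 cells/well, read as ATP luminescence with CellTiter-Glo. Primary screens used 11-point (MIPE, 0.78 nM-46 µM) or 8-point (NPC, 0.59 nM-46 µM) final concentrations; follow-up screens used 11-point dilutions.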

[5] = qHTS of pediatric cancer cell lines to identify multiple opportunities for drug repurposing: Confirmatory screen for RD cells (AID 1347124);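 also: potency is read from the fitted curve at half-maximal effect; cells exposed to compound for 48 h before viability readout; nearly all actives have a fitted effect of over 65% in size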
Method in brief: as §1

[6] = qHTS of pediatric cancer cell lines to identify multiple opportunities for drug repurposing: Confirmatory screen for Rh18 cells (AID 1347125); also: potency is read from the fitted curve at half-maximal effect; nearly all actives have a fitted effect of over 55% in size
Method in brief: as §1

[7] = qHTS of pediatric cancer cell lines to identify multiple opportunities for drug repurposing: Confirmatory screen for Rh30 cells (AID 1347126); also: nearly all actives have a fitted effect of over 55% in size; also: potency is read from the fitted curve at half-maximal effect
Method in brief: as §1

[8] = qHTS of pediatric cancer cell lines to identify multiple opportunities for drug repurposing: Confirmatory screen for OHS-50 cells (AID 1347128);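 also: potency is read from the fitted curve at half-maximal effect; compound exposure lasted 48 h at 37 degrees C; nearly all actives have a fitted effect of over 55% in size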
Method in brief: as §1

[9] = qHTS of pediatric cancer cell lines to identify multiple opportunities for drug repurposing: Confirmatory screen for SK-N-SH cells (AID 1347129);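 also: cells exposed to compound for 48 h before viability read; nearly all actives have a fitted effect of over 60% in size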; also: potency is read from the fitted curve at half-maximal effect
Method in brief: as §1

[10] = system: Zika virus NS2B-NS3 protease (unlinked complex); test: Primary screen GU Rhodamine qHTS for Zika virus inhibitors: Unlinked NS2B-NS3 protease assay (AID 1347159); also: nearly all actives have a fitted effect of over 60% in size
Method in brief: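 Enzyme 25 nM in Tris-HCl pH 8.0 + 0.01% Tween 20; compounds up to 114 microM, 15 min RT dark; + Rhod110 substrate 1.5 microM; read t0 and 15 min; delta fluorescence → % inhibition → 4-parameter Hill fit.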

[11] = system: Zika virus NS2B-NS3 protease (linked construct); test: Primary screen NINDS Rhodamine qHTS for Zika virus inhibitors (AID 1347160); also: nearly all actives have a fitted effect of over 55% in size
Method in brief: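 Enzyme (25 nM, linked NS2B-NS3) was preincubated 15 min with compound in 10 mM Tris-HCl pH 8.0, 0.01% Tween 20. Rhodamine110 substrate (1.5 microM) was then added and fluorescence read at start and after 15 min.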

[12] = qHTS of pediatric cancer cell lines to identify multiple opportunities for drug repurposing: Confirmatory screen for Saos-2 cells (AID 1347127); also: potency is read from the fitted curve at half-maximal effect; nearly all actives have a fitted effect of over 60% in size
Method in brief: as §1

Furin (Homo sapiens) = Furin (Homo sapiens) (UniProt P09958); test: Furin counterscreen qHTS for Zika virus inhibitors (AID 1347149);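 also: purified recombinant full-length human furin enzyme at 5 nM; fluorescence gain from furin cutting a BOC-RVRR-AMC peptide substrate over 15 min; top concentration of the series differs between compounds; nearly all actives have a fitted effect of over 70% in size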
Method in brief: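 Counterscreen measures cleavage of 2 microM BOC-RVRR-AMC, below its ~15 microM Km, by 5 nM full-length human furin at pH 7.0 after a 15-min compound preincubation. Inhibition derives from the 15-min fluorescence increase at 37C.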

[13] = system: Zika virus NS2B-NS3 protease (linked construct); test: Confirmatory screen NINDS AMC qHTS for Zika virus inhibitors (AID 1347152); also: potency is read from the fitted curve at half-maximal effect; nearly all actives have a fitted effect of over 70% in size
Method in brief: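 Linked NS2B-NS3 protease, 1 nM, in 10 mM Tris-HCl pH 8.0, 0.01% Tween 20; compounds preincubated 15 min at room temperature. Nle-KRR-AMC 10 microM (Km 18.3 µM); 15-min fluorescence change (340/450 nm) fitted to 4-parameter Hill.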

[14] = Confirmatory screen NINDS Rhodamine qHTS for Zika virus inhibitors (AID 1347161); also: nearly all actives have a fitted effect of over 60% in size; also: potency is read from the fitted curve at half-maximal effect
Method in brief: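 Purified linked NS2B-NS3 protease (NS2B hydrophilic domain joined to NS3 protease by flexible linker), 25 nM in 10 mM Tris-HCl pH 8.0, 0.01% Tween 20. Compounds titrated, 15 min preincubation at room temperature; 1.5 microM Rhodamine110 substrate, FITC fluorescence change over 15 min.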

[15] = Confirmatory screen GU Rhodamine qHTS for Zika virus inhibitors qHTS (AID 1347157); also: nearly all actives have a fitted effect of over 70% in size
Method in brief: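 Noncovalent NS2B hydrophilic domain/NS3 protease complex (25 nM final) in 10 mM Tris-HCl pH 8.0, 0.01% Tween 20, preincubated 15 min with compounds (up to 114 microM), then 1.5 microM Rhodamine110 substrate. Fluorescence change over 15 min fitted to 4-parameter Hill.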

[16] = ZIKV-mCherry secondary qHTS for Zika virus inhibitors (AID 1347158); also: top concentration of the series differs between compounds
Method in brief: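 Percent infection is the share of Hoechst-identified Vero nuclei with mCherry signal above 450 RFU (3 SD over negative controls). Cells were infected with recombinant ZIKV-mCherry at MOI 1 after compound addition and imaged 48–72 h later.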

[17] = system: Zika virus NS2B-NS3 protease (linked); test: 384 well plate NINDS AMC confirmatory qHTS for Zika virus inhibitors (AID 1347163); conditions: Recombinant NS2B-NS3 protease, Ac-VKTGKR-AMC fluorescence; also: potency is read from the fitted curve at half-maximal effect; nearly all actives have a fitted effect of over 50% in size
Method in brief: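 Fluorescence at 355/460 nm was read after 25 minutes of cleavage of 30 microM Ac-VKTGKR-AMC at room temperature, in the dark. Before substrate addition, compounds (up to 1 mM final) sat ~15 minutes with 5, 30 or 60 nM linked protease. Signals were normalized to no-enzyme and no-inhibitor wells.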

N-terminal Xaa-Pro-Lys N-methyltransferase 1 (Homo sapiens), sequence (Q9BV86 whole entry, looked up): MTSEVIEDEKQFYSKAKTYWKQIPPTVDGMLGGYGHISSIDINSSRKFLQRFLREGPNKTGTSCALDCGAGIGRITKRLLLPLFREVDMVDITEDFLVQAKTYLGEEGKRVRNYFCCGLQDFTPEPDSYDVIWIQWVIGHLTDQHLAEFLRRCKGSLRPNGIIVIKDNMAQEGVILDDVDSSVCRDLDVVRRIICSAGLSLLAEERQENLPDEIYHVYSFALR
Furin (Homo sapiens), sequence (P09958 whole entry, looked up): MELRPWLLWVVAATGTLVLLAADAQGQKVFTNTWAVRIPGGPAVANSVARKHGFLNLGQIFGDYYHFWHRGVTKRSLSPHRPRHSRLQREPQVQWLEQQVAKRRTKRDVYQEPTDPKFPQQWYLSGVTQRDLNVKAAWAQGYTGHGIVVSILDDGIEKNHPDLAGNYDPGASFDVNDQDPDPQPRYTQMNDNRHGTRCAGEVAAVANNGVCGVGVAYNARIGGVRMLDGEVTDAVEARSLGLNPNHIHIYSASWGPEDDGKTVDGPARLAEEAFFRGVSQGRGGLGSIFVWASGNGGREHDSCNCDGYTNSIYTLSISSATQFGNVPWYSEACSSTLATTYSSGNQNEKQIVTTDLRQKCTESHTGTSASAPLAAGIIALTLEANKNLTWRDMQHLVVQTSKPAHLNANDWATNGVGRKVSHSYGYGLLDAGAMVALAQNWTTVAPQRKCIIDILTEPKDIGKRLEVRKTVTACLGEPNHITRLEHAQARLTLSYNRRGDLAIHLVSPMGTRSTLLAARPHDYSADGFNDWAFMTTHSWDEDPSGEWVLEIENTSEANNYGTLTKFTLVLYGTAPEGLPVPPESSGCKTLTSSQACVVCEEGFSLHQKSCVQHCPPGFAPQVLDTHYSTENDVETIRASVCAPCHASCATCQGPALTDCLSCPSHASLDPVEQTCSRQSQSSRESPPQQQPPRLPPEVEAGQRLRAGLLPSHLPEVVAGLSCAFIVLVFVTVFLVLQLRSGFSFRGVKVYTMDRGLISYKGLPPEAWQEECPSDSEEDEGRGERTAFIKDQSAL

Compound: C[C@]12CCC3C(CC[C@H]4C[C@H](O)CC[C@]34C)C1CC[C@@H]2C(=O)CO (some centres not stated)
- Potency [1]: inactive
- Potency [2]: inactive

Compound: NC1CCc2cc(O)c(O)cc2C1 (configuration not stated)
- Potency [1]: 22400 nM (active)
- Potency [2]: inactive
- Potency [3]: inactive

Compound: C[C@]12N[C@H](Cc3ccccc31)c1ccccc12
- Potency [1]: inactive
- Potency [2]: inactive

Compound: CCCCc1ccc(C(=O)O)nc1
- Potency [1]: inactive
- Potency [2]: inactive

Compound: Cn1cnc(CCN)c1
- Potency [1]: inactive
- Potency [2]: inactive

Compound: CS(=N)(=O)CC[C@H](N)C(=O)O (some centres not stated)
- Potency [1]: inactive
- Potency [2]: inactive

Compound: COc1ccc2c(c[n+](C)c3c4cc5c(cc4ccc23)OCO5)c1OC
- Potency [1]: 25100 nM (active)
- Potency [2]: 29900 nM (active)

Compound: C[C@H]1CCCC=CC2C[C@H](O)C[C@@H]2[C@H](O)C=CC(=O)O1 (some centres not stated)
- Potency [4]: 827 nM (active)
- Potency [5]: 329 nM (active)
- Potency [6]: 104 nM (active)
- Potency [7]: 3690 nM (active)
- Potency [8]: 46.5 nM (active)
- Potency [9]: 132 nM (active)
- Potency [3]: inactive

Compound: NC(N)=NOCCC(N)C(=O)O (configuration not stated)
- Potency [1]: inactive
- Potency [2]: inactive

Compound: C=CCON=C(C[C@H]1O[C@@H]2O[C@]3(C)CC[C@@H]4[C@H](C)CC[C@@H]([C@H]1C)[C@@]24OO3)[C@H]1O[C@@H]2O[C@]3(C)CC[C@H]4[C@H](C)CC[C@@H]([C@@H]1C)[C@@]24OO3
- Potency [4]: 52.2 nM (active)
- Potency [9]: inactive
- Potency [3]: inactive

Compound: Cc1c(C(=O)Nc2cccc(C(F)(F)F)c2)cc(-c2ccccc2)n1CCCN1CCOCC1
- Potency [4]: 21400 nM (active)
- Potency [8]: 42700 nM (active)
- Potency [3]: inactive
- Potency [10]: inactive
- Potency [11]: inactive

Compound: CC(=Cc1csc(C)n1)[C@@H]1C[C@H]2O[C@]2(C)CCC[C@H](C)[C@@H](O)[C@@H](C)C(=O)C(C)(C)[C@@H](O)CC(=O)O1
- Potency [4]: 10.4 nM (active)
- Potency [7]: inactive
- Potency [12]: 13.1 nM (active)
- Potency [8]: 13.1 nM (active)
- Potency [3]: inactive

Compound: C[C@@H]1O[C@@H](O[C@@H]2C=C3CC[C@@H]4[C@@H](CC[C@]5(C)[C@H](c6ccc(=O)oc6)CC[C@@]45O)[C@@]3(C)CC2)[C@H](O)[C@H](O)[C@H]1O
- Potency [4]: 16.5 nM (active)
- Potency [5]: 16.5 nM (active)
- Potency [7]: 46.5 nM (active)
- Potency [12]: 185 nM (active)
- Potency [8]: 16.5 nM (active)
- Potency [3]: inactive

Compound: C[N+]1(C)C2CC(OC(=O)[C@H](CO)c3ccccc3)CC1C1OC12 (some centres not stated)
- Potency [1]: inactive

Compound: CC(=O)[C@H]1CCC2C3CC[C@H]4C[C@H](O)CC[C@]4(C)C3CC[C@@]21C (some centres not stated)
- Potency [1]: inactive
- Potency [2]: inactive

Compound: NC(CP(=O)(O)O)C(=O)O (configuration not stated)
- Potency [1]: inactive
- Potency [2]: inactive
- Potency [3]: inactive

Compound: O=C(O)CC[N+](=O)[O-]
- Potency [1]: inactive
- Potency [2]: inactive

Compound: CC[C@@H]1C(=O)OC[C@@H]1Cc1cncn1C
- Potency [1]: inactive

Compound: C[N+]1(C)C2CCC1CC(OC(=O)C(CO)c1ccccc1)C2 (configuration not stated)
- Potency [1]: inactive
- Potency [2]: inactive

Compound: O=C(Nc1ccncc1)C(=O)c1cn(Cc2ccc(Cl)cc2)c2ccccc12
- Potency [4]: 465 nM (active)
- Potency [5]: 414 nM (active)
- Potency [7]: inactive
- Potency [12]: 585 nM (active)
- Potency [8]: 928 nM (active)
- Potency [3]: inactive

Compound: C[C@@H]1O[C@H](C[N+](C)(C)C)C[C@H]1O
- Potency [1]: inactive
- Potency [2]: inactive

Compound: CC1=NN=C(c2ccc(N)cc2)c2cc3c(cc2C1)OCO3
- Potency [1]: 56200 nM (active)

Compound: Clc1cnc(Oc2ccc(Oc3ncc(Cl)cc3Cl)cc2)c(Cl)c1
- Potency [1]: inactive
- Potency [2]: inactive
- Potency [3]: inactive

Compound: C=CCN1CC[C@]23CCCCC2[C@H]1Cc1ccc(O)cc13 (some centres not stated)
- Potency [1]: inactive
- Potency (Furin (Homo sapiens)): inactive
- Potency [2]: inactive

Compound: NC(=O)CN1CC(O)CC1=O (configuration not stated)
- Potency [1]: inactive
- Potency [2]: inactive

Compound: CN1C2CCC1CC(OC(=O)c1cc(Cl)cc(Cl)c1)C2 (configuration not stated)
- Potency [1]: inactive
- Potency [2]: inactive

Compound: CC(=O)N(C)c1cccc(-c2ccnc3c(C(=O)c4cccs4)cnn23)c1
- Potency [13]: 24100 nM (active)
- Potency [14]: inactive

Compound: Nc1c(Cl)c(Cl)c(Cl)c(Cl)c1Cl
- Potency [15]: inactive
- Potency [14]: inactive

Compound: O=C(O)c1cc(Oc2ccc(C(F)(F)F)cc2Cl)ccc1[N+](=O)[O-]
- outcome [16]: inactive
- Potency [17]: 562 µM (active)

Compound: CN(C)[C@@H]1C(=O)C(C(N)=O)=C(O)[C@@]2(O)C(=O)C3=C(O)c4c(O)cccc4[C@@](C)(O)[C@H]3[C@H](O)[C@@H]12
- outcome [16]: inactive
- Potency [14]: 19.7 µM (active) and 7.82 µM (active)
- Potency [17]: 158 µM (active) and 8.91 µM (active)

Source: PubChem BioAssay (NCATS)
